From PubChem BioAssay (NCI)
The panel holds about 83,000 compounds, 20% with a hit somewhere; the sample as a whole holds those more often.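 Cells were grown in 96-well plates and exposed to the test compound at a single concentration for 48 hours; results are reported as percent growth, with values below 10 considered active.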 Values without a mark were called inactive. Active and inactive are the calls of the source.

Key:
Experiment in all cases: NCI-60 one-dose screen, 48 h (100 = growth as untreated, 0 = no growth, -100 = all killed)
Settings in all cases: 10 µM unless noted
NCI-H23 lung = test system: NCI-H23 lung
NCI-H226 lung = test system: NCI-H226 lung
NCI-H322M lung = test system: NCI-H322M lung
HOP-62 NSCLC = test system: HOP-62 NSCLC
NCI-H460 lung = test system: NCI-H460 lung
HOP-92 NSCLC = test system: HOP-92 NSCLC
NCI-H522 lung = test system: NCI-H522 lung
A549/ATCC NSCLC = test system: A549/ATCC NSCLC
786-0 renal = test system: 786-0 renal
COLO 205 colon = test system: COLO 205 colon

Compound | growth (NCI-H23 lung) | growth (NCI-H226 lung) | growth (NCI-H322M lung) | growth (HOP-62 NSCLC) | growth (NCI-H460 lung) | growth (HOP-92 NSCLC) | growth (NCI-H522 lung) | growth (A549/ATCC NSCLC) | growth (786-0 renal) | growth (COLO 205 colon)
Cc1nc(/N=C(\N)NC(=O)Nc2cccc(Cl)c2)sc1C | 73.2% | 90.2% | 92% | 71% | 66% | 89.5% | 38.9% | 70.1% | 97.8% | 67.3%
NC1CCN(c2nc(Nc3cccc(C(F)(F)F)c3)c3c(=O)[nH]ccc3n2)CC1 | -58.9% (active) | -62.5% (active) | -12.7% (active) | -58.8% (active) | -59.1% (active) | -61.5% (active) | -85.3% (active) | -52.2% (active) | -97.7% (active) | -61.1% (active)
Cc1c(C(=O)/C=C/Nc2c(Cl)cc(S(N)(=O)=O)cc2Cl)sc2nc3ccccc3n12 | 99.8% | 99.6% | 107% | 107% | 104% | 111% | 89.9% | 103% | 107% | 110%
COc1ccc2c(c1)c(-c1nn3cc(-c4cccs4)nc3s1)cn2C | 82.5% | 78.9% | 55.8% | 85.6% | 68.7% | 44.7% | 63% | 81.1% | 97.5% | 64.5%
COc1cccc(Cc2cc(-c3ccccc3)nn(CC(=O)c3ccccc3)c2=O)c1 | 74.2% | 60.7% | 94.1% | 60.4% | 37.8% | 46.9% | 72.4% | 79.5% | 55.8% | 84.9%
Cc1nc2ccccc2c(/C=C/c2ccc(Cl)cc2)c1C(=O)/C=C/c1cccs1 | 67.8% | 81.2% | 87.4% | 94.9% | 66.7% | 64.1% | 57.4% | 88.1% | 87.4% | 82%
CN1CCN(Cc2ccc(NC(=O)c3ccc(C(C)(C)C)c(C#Cc4cnc5cccnn45)c3)cc2C(F)(F)F)CC1 | -65.1% (active) | 48.5% | -29.6% (active) | -73.1% (active) | -52.7% (active) | 23.9% | -73.5% (active) | -76.8% (active) | -85.4% (active) | -70.1% (active)
COc1cc(C(=O)/C=C/c2sc(Cl)nc2Cl)cc(OC)c1OC | 33.9% | 80.5% | 85.4% | 85% | 83.9% | 51.4% | 33.6% | 90.6% | 79.2% | -19.7% (active)
Cc1[nH]c(C(=O)Nc2ccc(C(=O)N3CCNCC3)cc2OC(C)C)c(Cl)c1Cl | 90.7% | 97.2% | 86.1% | 88.7% | 2.04% (active) | 43.5% | 94% | 70.2% | 77.6% | -47% (active)
O=C1c2ccccc2NC(n2sc3ccccc3c2=O)N1c1ccccc1 (stereo not given) | 99% | 93.3% | 91.9% | 92.3% | 107% | 95.2% | 76.8% | 101% | 92% | 115%
C[C@H]1[C@H]2[C@H]3CC[C@@H]4[C@@]5(C)CC[C@H](O)C(C)(C)[C@@H]5CC[C@@]4(C)[C@]3(C)CC[C@]23CO[C@]1(C)[C@@H](C(=O)/C=C\c1cccnc1)C3 | 59.5% | 76.6% | 88.4% | 81.7% | 40.7% | 79.1% | 38% | 57.8% | 63.6% | 56.3%
COc1ccc(OC)c(/C=C/C(=O)N/N=C/c2ccc(Cl)cc2)c1 | 34.8% | 73.1% | 41.3% | 37.9% | 5.19% (active) | 77.7% | -36.2% (active) | 27.8% | 16.7% | -48.9% (active)
COc1ccc(S(=O)(=O)n2c3ccccc3n3ncc(-c4nnc(C)o4)c23)cc1 | 31.7% | 55.7% | 49% | 37.3% | 14.2% | 66% | 31.2% | 27.4% | 42.7% | 7.03% (active)
O=c1c2cc(F)ccc2sc2c(N3CCNCC3)nc3ccccc3c12 | 68.8% | 88% | 60.3% | 61.4% | -76.4% (active) | 36.8% | 39.3% | 34.4% | 65.7% | -49.6% (active)
N#Cc1c(Nc2cccc(Cl)c2)sc(C(=O)c2cc3cc(Cl)ccc3o2)c1N | 77% | 94% | 113% | 107% | 46.7% | 8.1% (active) | 34.8% | 94.1% | 96.9% | 89%
Cc1ccc(S(=O)(=O)Oc2ccc(NC(=O)c3ccc(Cl)cc3)cc2)cc1 | 102% | 109% | 91% | 91.1% | 103% | 102% | 83.8% | 95% | 91.1% | 113%
COc1ccc(C2NC(=O)C(C#N)c3c2sc2c(F)cccc32)c(OC)c1 (stereo not given) | 64.8% | 62.2% | 90.4% | 57.4% | 31.8% | 42.2% | 7.97% (active) | 58.5% | 68.5% | 88.3%
Cc1ccc(C(CC(=O)O)c2c(C)[nH][nH]c2=O)cc1 (stereo not given) | 95.3% | 102% | 104% | 97.9% | 108% | 118% | 94.5% | 105% | 96% | 113%
Cc1ccc(/C=N\NC(=O)c2[nH]c3ccc(F)cc3c2-c2ccccc2)cc1 | 38% | 46.4% | 57.7% | 42.3% | 3.26% (active) | 4.75% (active) | -42.3% (active) | 23% | 35.1% | -78.8% (active)
c1ccc(-c2nc3nonc3nc2-c2ccccc2)cc1 | 52.4% | 69.2% | 81.7% | 79% | 62.8% | 78% | 49.2% | 76.7% | 73.8% | 82.6%
O=C(CSc1nccc(Nc2ccc(S(=O)(=O)Nc3nccs3)cc2)n1)c1ccc(C(F)(F)F)cc1 | 88.1% | 89.2% | 106% | 113% | 107% | 90.8% | 84.4% | 99.6% | 99.7% | 112%
CN1CCN(c2ccc(-c3cc4c(Nc5ccc(F)c(Cl)c5)ncnn4c3)cc2)CC1 | 96.2% | 89% | 32.9% | 103% | 8.58% (active) | 76.8% | 72.5% | 71.4% | 89.6% | 37%
O=C1CCC/C=C\C[C@H]2C=CC(=O)/C2=C/C[C@H](CCc2cccc(C(F)(F)F)c2)O1 | -22% (active) | -36.2% (active) | -44.6% (active) | -73.7% (active) | -24.6% (active) | -46.5% (active) | -88.7% (active) | 0.826% (active) | -79.2% (active) | -84.8% (active)
Cc1ccc(-c2nc(N3CCN(C(=O)c4ccc(OC(F)(F)F)cc4)CC3)c3ccccc3n2)cc1 | 94.9% | 83.6% | 93% | 99.3% | 92.8% | 103% | 82% | 71.6% | 81.7% | 91.1%
COc1cc(CCC[P+](c2ccccc2)(c2ccccc2)c2ccccc2)c(OC)c(OC)c1OC | 77.9% | 88.8% | 83.3% | 82.1% | 82.2% | 61.8% | 71.9% | 78.2% | 75.3% | 105%
CCCCn1c(-c2ccc(-c3nc(-c4ccc(Cl)cc4)no3)cc2)nc(-c2ccccc2)c1-c1ccccc1 | 68.2% | 84.2% | 90.4% | 92.4% | 95.6% | 75.4% | 75.2% | 36.3% | 82% | 98.8%
O=C1NC(=O)C(c2ccccc2)(c2ccccc2)N1Cc1cn(-c2c3ccccc3nc3ccccc23)nn1 | 85.5% | 99.5% | 92.9% | 87.5% | 74.1% | 67.3% | 15.9% | 78.2% | 87.3% | 107%
